Experimental data from ChEMBL document CHEMBL3988442, “University of Dundee, Small-Polar-MMV Screening Library” (2021).
Out of some 48,000 compounds screened, about 13,000 (27%) showed an effect of 50% or more. The list shows a part of the results.

The compounds below were run on Wolbachia pipientis (assay: Anti-Wolbachia Cell-Based Screen). Settings: 5 µM.
Assay type: functional
Design: scale not given: in the data most compounds retested in dose-response had high values

Row | SMILES | Percent Effect [%]
1 | CS(=O)(=O)NC1CCCN(Cc2ccccn2)C1 (centres undefined) | -8.857
2 | O=C1CC(c2cccs2)c2cnn(C3CCCC3)c2N1 (centres undefined) | 48.91
3 | Cc1cc(=O)c(C(=O)N2CCC(C(O)Cc3ccccc3)CC2)c(C)[nH]1 (centres undefined) | 97.46
4 | CCCn1ncc(CN(CCN(C)C)Cc2ccsc2)c1C | 0.1145
5 | C[C@@H]1CN(Cc2cc(C(F)(F)F)ccc2F)CC[C@@]1(O)C1CC1 | 18.84
6 | COc1ccccc1CC1CCCN(CC(=O)NC2CC2)C1 (centres undefined) | 10.43
7 | CCOCC1CN(Cc2ccsc2)Cc2cnn(C)c21 (centres undefined) | 100.2
8 | O=C(NCC1CC1)C1CCC2(CCN(C(=O)c3ccoc3)CC2)O1 (centres undefined) | 90.09
9 | CCc1ccc(C2CC(=O)Nc3cc(OC)c(NS(C)(=O)=O)cc32)o1 (centres undefined) | 82.49
10 | OC1(CNC2CCN(Cc3ccncc3)CC2)CCc2ccccc21 (centres undefined) | 9.315
11 | Cc1cnn(C2CN(Cc3noc(C4CC4)n3)C2)c1 | -0.9556
12 | Cc1cc(CN2CCN(C(=O)NCc3nc(C)cs3)CC2)on1 | -3.882
13 | COc1c(CNCCC(=O)NC2CCCC2)c(C(C)C)nn1C | 98.08
14 | Fc1ccc(CN2CCCC(c3nnc(-c4cnccn4)o3)C2)cc1F (centres undefined) | -0.1636
15 | O=C1CC2(CCN(Cc3ncc[nH]3)CC2)CN1Cc1ccc(Cl)cc1 | 9.235
16 | O=C(O)C(F)(F)F.O=C(c1cccnc1)N1CCC2(CC1)CCN(c1ccsc1)C2=O | 13.97
17 | CC(C)Cc1noc(CN2CCC(NC(=O)c3cccs3)CC2)n1 | 5.621
18 | O=C(NCCc1ccn(-c2ccccc2)n1)N1CCSCC1 | 87.95
19 | CCOc1ccccc1Nc1nc2c(C)nn(C)c2c(=O)n1C | -3.425
20 | c1ccc2c(NCC3(N4CCOCC4)CCSC3)ncnc2c1 (centres undefined) | -37.37
21 | COCCCN1CC2(CCC1=O)CCN(Cc1cc(C)no1)CC2 | -12.58
22 | CC(NC1(CNS(C)(=O)=O)CCCC1)c1ccccc1 (centres undefined) | -3.236
23 | CC(=O)NCC1CCN(c2cc(C)nc(-c3ccncc3)n2)CC1 | 110
24 | CSc1ccc2cc(CN(C)CCO)c(=O)[nH]c2c1 | -7.247
25 | O=C(CCOc1cccc(F)c1)N1CCCC1Cn1cccn1 (centres undefined) | 124.8
26 | O=C1CC(c2ccc3ccccc3n2)c2c(n[nH]c2C2CCC2)N1 (centres undefined) | 48.61
27 | CN1CCN(C(CNC(=O)c2ccc(Cl)cc2F)c2cccs2)CC1 (centres undefined) | -14.94
28 | CC(C)NC(=O)C1CN(C(=O)N2CCCC2)CC12CCOCC2 (centres undefined) | -8.761
29 | CNC(=O)[C@@H]1C[C@@H](N)CN1c1nc(N2CCCC2)nc(C)c1C | 2.441
